{
  "source": "ChEMBL document CHEMBL4513216",
  "about": "“Probing the Open Global Health Chemical Diversity Library for Multistage-Active Starting Points for Next-Generation Antimalarials” (ACS Infect Dis, 2020)",
  "note": "The campaign covered roughly 65,000 compounds. About 2,100 (3.2%) showed an effect of 50% or more. The median lay at about -52%. What follows is part of a selection rich in strong results, with near analogues and random picks from the rest.",
  "data": [
    {"system": "Plasmodium falciparum", "assay": "Screen against P. falciparum Asexual Blood Stage (ABS), at 5uM", "type": "functional, Dd2", "details": "tested at 5 uM", "units": {"INHIBITION": "%"}, "values": [
      {"smiles": "O=C1[C@H]2CN(Cc3ccoc3)C[C@H]2CN1Cc1ccncc1", "INHIBITION": -110},
      {"smiles": "NCCC(Cc1ccccc1)c1ccco1", "note": "(stereo unspecified)", "INHIBITION": 84.1},
      {"smiles": "CN(C)C(=O)CN1C[C@@H]2OCCN(c3ncc(F)cn3)[C@@H]2C1", "INHIBITION": -196},
      {"smiles": "c1cncc(OC[C@@]23CCO[C@@H]2CCN(Cc2cccs2)C3)c1", "INHIBITION": -5.17},
      {"smiles": "CCN(CC1CN(Cc2nc(C3CC3)no2)CCO1)c1cccnn1", "note": "(stereo unspecified)", "INHIBITION": 73.3},
      {"smiles": "CCN1CCC2(COCc3cnc(NCC4CC4)nc32)C1", "note": "(stereo unspecified)", "INHIBITION": 1.43},
      {"smiles": "Cc1ncc2c(c1CNC(=O)C1(C)CC1)CCNC2", "INHIBITION": -29.6},
      {"smiles": "CC(C)(C)c1nc(CN(Cc2cccnc2)C2CN3CCC2CC3)no1", "note": "(stereo unspecified)", "INHIBITION": -29.7},
      {"smiles": "COCCN1CC[C@@H]2CN(Cc3cccnc3OC)C[C@@H]2C1", "INHIBITION": -68},
      {"smiles": "Cc1noc([C@]23COC[C@H]2CN(Cc2cc(C)on2)C3)n1", "INHIBITION": -5.88},
      {"smiles": "Cc1n[nH]c2c1C(c1ccc3c(c1)OCO3)SCC(=O)N2", "note": "(stereo unspecified)", "INHIBITION": -22},
      {"smiles": "COc1ncccc1CN1CC[C@H]2O[C@H](c3nnc(C)o3)CC[C@H]21", "INHIBITION": -73.1},
      {"smiles": "COc1ccc2c(ccn2CCN)c1", "INHIBITION": 26.1},
      {"smiles": "C[C@H]1C[C@H]2CN(Cc3ccccn3)CC[C@@H]2O1", "INHIBITION": -8.95},
      {"smiles": "CO[C@H]1CCN(C(=O)Cc2ccsc2)[C@@H]2CN(CC3CC3)C[C@H]12", "INHIBITION": 19.6},
      {"smiles": "Cn1cc(N2C(=O)CC[C@@H]3[C@H]2CCN3Cc2ccncc2)cn1", "INHIBITION": -123},
      {"smiles": "CN(C)C(=O)CN1CC[C@H]2[C@H]1CCN2c1ncccn1", "INHIBITION": -109},
      {"smiles": "O=S(=O)(C1CC1)N1CCC2(CCCN(Cc3ccccn3)C2)CC1", "INHIBITION": -22.4},
      {"smiles": "Cc1nc(CC(=O)N2CCN(C)CC2c2ccccc2)cs1", "note": "(stereo unspecified)", "INHIBITION": -76.9},
      {"smiles": "COCC(=O)N1C[C@H]2CNC[C@@]2(C(=O)NCc2c(C)noc2C)C1", "INHIBITION": -53.3},
      {"smiles": "O=C(c1ncccn1)N1C[C@@H]2CN(CC3CC3)CCO[C@@H]2C1", "INHIBITION": -14.4},
      {"smiles": "CCOCC(O)CN1CCN(C(=O)Cc2ccc(C)nc2)CC1", "note": "(stereo unspecified)", "INHIBITION": -7.76},
      {"smiles": "c1cnc(N2C[C@H]3CC[C@@H](C2)N(Cc2ccsc2)C3)nc1", "INHIBITION": -21},
      {"smiles": "C[C@H]1C[C@@H]2CCN(Cc3nccs3)C[C@H]2O1", "INHIBITION": -9.59},
      {"smiles": "Cc1cccc(CN2C[C@@H]3OCCN(S(=O)(=O)N(C)C)[C@@H]3C2)n1", "INHIBITION": -43.1},
      {"smiles": "Cc1cc(CC(=O)N2CCN(CC(C)C)[C@@H]3CS(=O)(=O)C[C@@H]32)ccc1F", "INHIBITION": -48.2},
      {"smiles": "O=C(Nc1cc(C(F)(F)F)c[nH]c1=O)C1CCCN1", "note": "(stereo unspecified)", "INHIBITION": -151},
      {"smiles": "Fc1cccnc1O[C@H]1CN(Cc2ccoc2)[C@@H]2CCCO[C@H]12", "INHIBITION": -26.7},
      {"smiles": "COc1cc(CNCC(O)c2ccc(C)cc2)cc2c1OCCO2", "note": "(stereo unspecified)", "INHIBITION": 48.2},
      {"smiles": "Oc1cccc(CN2C[C@@H]3CC[C@H]2CN(Cc2ccncc2)C3)c1", "INHIBITION": -31.9},
      {"smiles": "CCn1cncc1CN1CCN(CC2(c3ccc(C)cc3)CC2)CC1", "INHIBITION": 70},
      {"smiles": "O=C1CC2(CCN(Cc3ccoc3)C2)CN1c1cncnc1", "note": "(stereo unspecified)", "INHIBITION": -51.3},
      {"smiles": "c1ccc(C2CCN(c3ncnc4c3CCNC4)CC2)cc1", "INHIBITION": 74.4},
      {"smiles": "O=C(C[C@@H]1COC[C@H]2CN(Cc3ccncc3)C[C@@H]12)N1CCCC1", "INHIBITION": -88},
      {"smiles": "COc1cccc(OC)c1CN1CC(=O)N(c2ccc(C)cc2)CC1C", "note": "(stereo unspecified)", "INHIBITION": 75.2},
      {"smiles": "c1cncc(CO[C@H]2CO[C@@]3(CCN(Cc4ccoc4)C3)C2)c1", "INHIBITION": 23.3},
      {"smiles": "CC(C)CN1CCCC2(CCN(c3ccccn3)C2)C1", "note": "(stereo unspecified)", "INHIBITION": 71.2},
      {"smiles": "Cc1nnc([C@@H]2C[C@H]3CN(C4CCC4)C[C@H]3O2)[nH]1", "INHIBITION": -81.6},
      {"smiles": "O=C1Nc2ccccc2CC12CCCN2Cc1ccccn1", "note": "(stereo unspecified)", "INHIBITION": -60.5},
      {"smiles": "Cc1noc(C)c1CN1CCCC2(CCN(C(=O)CC3CC3)C2)C1", "note": "(stereo unspecified)", "INHIBITION": -16.5},
      {"smiles": "Cc1cccn2cc(CC(=O)N(CCN(C)C)CC3CCCO3)nc12", "note": "(stereo unspecified)", "INHIBITION": -84.6},
      {"smiles": "COc1ccnc(CN2CCCC(CCc3ccccc3)C2)c1OC", "note": "(stereo unspecified)", "INHIBITION": 90.1},
      {"smiles": "Clc1cccc(C(NCc2ncc[nH]2)c2ccccn2)c1", "note": "(stereo unspecified)", "INHIBITION": 86.9},
      {"smiles": "CCc1noc(CN2CCN(C(=O)Cc3ccc(F)cc3)CC2)n1", "INHIBITION": -9.72},
      {"smiles": "CN1CCN(Cc2ccoc2)Cc2cccnc21", "INHIBITION": -116},
      {"smiles": "c1cc(N2CCC(CN3CCOCC3)CC2)c2sccc2n1", "INHIBITION": 92.3},
      {"smiles": "CN(Cc1cccc(O)c1)CC1CCCN(CCc2ccc(Cl)cc2)C1", "note": "(stereo unspecified)", "INHIBITION": 83.5},
      {"smiles": "Cn1cc(C2SCC(=O)Nc3c2cnn3C(C)(C)C)cn1", "note": "(stereo unspecified)", "INHIBITION": -6.82},
      {"smiles": "COc1cc(F)ccc1C(C(=O)O)N(C)CCN1CCOCC1", "note": "(stereo unspecified)", "INHIBITION": 80.7},
      {"smiles": "CCOC(=O)N1CCC(NC(C)Cc2cc(C)n[nH]2)CC1", "note": "(stereo unspecified)", "INHIBITION": -139},
      {"smiles": "c1ccc(CN2CCCC3(CCN(Cc4cccs4)C3)C2)nc1", "note": "(stereo unspecified)", "INHIBITION": 73.8},
      {"smiles": "c1cnc(N2C[C@H]3CCN(Cc4ccncc4)C[C@H]3C2)nc1", "INHIBITION": -82.6},
      {"smiles": "O=C(C1CC1)N1CCC2(CC1)CNCCO2", "INHIBITION": -34.5},
      {"smiles": "N[C@H]1CN(CCCOc2ccccc2)C[C@@H]1C1CC1", "INHIBITION": 86.8},
      {"smiles": "O=C(Cc1ccccn1)N1CCN2C[C@H](OCCN3CCCC3)C[C@H]2C1", "INHIBITION": 2.21},
      {"smiles": "c1ccc(CO[C@H]2CC[C@H]3[C@H]2OCCN3Cc2nccs2)nc1", "INHIBITION": -8.49},
      {"smiles": "Cc1cnc(N2CCC3(CCCCN3C)C2)nc1", "note": "(stereo unspecified)", "INHIBITION": -23.5},
      {"smiles": "Cc1nocc1C(=O)N1CCOC2(COCCN(CC3CC3)C2)C1", "note": "(stereo unspecified)", "INHIBITION": -103},
      {"smiles": "CS(=O)(=O)N1C[C@@H]2CC[C@H]1CN(Cc1ccncc1)C2", "INHIBITION": -82.5},
      {"smiles": "CN(C)C(=O)[C@@H]1C[C@@H]2CCN(Cc3ccncc3)C[C@@H]2O1", "INHIBITION": -19.3},
      {"smiles": "Cc1sc2nc(CCN)nc(N3CC(N4CCCCC4)C3)c2c1C", "INHIBITION": 81.6},
      {"smiles": "CN(C)CCNC(=O)CCn1ncc2c(Cl)cccc21", "INHIBITION": 71},
      {"smiles": "Cc1cc(NC2CC3(CCN(Cc4ncccc4F)C3)C2)ncn1", "note": "(stereo unspecified)", "INHIBITION": -37.1},
      {"smiles": "c1cncc(CN2CCO[C@H]3[C@H](OCCN4CCCC4)CC[C@@H]32)c1", "INHIBITION": -68.3},
      {"smiles": "Cc1nc2c(c(NC3CCN(Cc4ccccc4)CC3)n1)CCNCC2", "INHIBITION": 78.7},
      {"smiles": "Cn1cc(CN2CCCC3(CCN(c4cccnc4)C3=O)C2)cn1", "note": "(stereo unspecified)", "INHIBITION": -131}
    ]}
  ]
}
